Measurements as given in the supplement of paper PMC6555819.

Experiments:
Test in all cases: PBM binding z-score (relative to random genomic background probes); higher = stronger binding; sequences stand for … in GC…GCGATTGACAGCGTAGAATGAAGG
[1] = tested on: RARb homodimer (NR concentration 270 nM)
Outline: (§1)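 On custom Agilent 4×180K arrays, double-stranded probes with 34-nt variable regions carried direct-repeat seeds, single-nucleotide variants, half-site ablations or random human genomic background. Ligand-free nuclear receptor dimers were applied for 1 h, and binding was read with antibodies against each partner (one per run). Binding z-scores come from regression-normalized fluorescence, with the random background probes as reference.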

[2] = tested on: RARg:RXRa (NR concentration 270 nM, RXRa partner concentration 90 nM)
Outline: as §1

[3] = tested on: RARg homodimer (NR concentration 270 nM)
Outline: as §1

[4] = tested on: RXRa DBDmut IVT, anti-RXR (DBD mutation: RXRa K156A/R161A, NR concentration 90 nM)
Outline: as §1

[5] = tested on: RXRa homodimer (NR concentration 180 nM)
Outline: as §1

[6] = tested on: THRa:RXRa (NR concentration 90 nM, RXRa partner concentration 90 nM)
Outline: as §1

[7] = tested on: THRa homodimer (NR concentration 90 nM)
Outline: as §1

[8] = tested on: VDR:RXRa (NR concentration 270 nM, RXRa partner concentration 90 nM)
Outline: as §1

[9] = tested on: VDR homodimer (NR concentration 270 nM)
Outline: as §1

Sequence | PBM binding z-score [1] | PBM binding z-score [2] | PBM binding z-score [3] | PBM binding z-score [4] | PBM binding z-score [5] | PBM binding z-score [6] | PBM binding z-score [7] | PBM binding z-score [8] | PBM binding z-score [9]
CCGACTGGGGCAAAGCTTACCATACTCAGTACGA | -0.047 | 0.0271 | 0.339 | 0.525 | -0.115 | -0.341 | -0.519 | -0.585 | -0.448
TCATATAGGTAATACAGGTGCAAGTCGGCATCTA | 0.266 | 0.587 | 0.617 | 1.65 | 0.938 | 1.16 | -0.0511 | 1.91 | 1.03
AGTCAAAGTTCAGGACGAGGTAAGGTAAAGCACG | 3.46 | 4.56 | 4.61 | 3.11 | 3.09 | 3.72 | 2.26 | 2.4 | 2.09
CAAACTAGGTCAATGGTCAAAGTCGAGCCAACCA | 3.34 | 3.81 | 4.56 | 1.51 | 2.95 | 2.56 | 0.976 | 1.67 | 0.812
GCAAGCAGGCCATTTGGGTCACTCAATGACGGGC | 1.76 | 0.948 | 1.18 | -0.0801 | 0.769 | 1.79 | 0.53 | 0.865 | 0.402
AGTCAAAGTTCACAAGGTAACGTAAGATTCAGCT | 3.97 | 5.73 | 6.02 | 4.32 | 4.74 | 3.06 | 0.961 | 4.25 | 3.66
CAGCCTAGGTCAGGTCCAGTATAGGAGGAACGTT | 1.98 | 2.25 | 3.33 | -0.0428 | 1.14 | 1.68 | 0.525 | 0.304 | 0.207
TTACTAAGGTGAAAGGTCGTTGATGCACGCCTTG | 3.02 | 4.74 | 2.37 | 1.45 | 6.58 | 4 | 2.17 | 3.59 | 1.78
ATCTCTAGGTAAAAGTTCAGCGAATCCCGAGGAT | 2.76 | 2.88 | 3.02 | 0.792 | 2.62 | 1.58 | 0.0924 | 1.69 | 1.07
TAGCCTAGTTCATGGGCCAGTATACCACGCGAAC | 1.05 | 0.816 | 0.746 | 1.37 | 0.734 | 0.187 | 0.00574 | 0.685 | 1.42
TCTCGTAGATCAATAGAGGTTAAGAAAGTGCGCT | 0.966 | 0.48 | 0.249 | 0.754 | 1.19 | 2.07 | -0.641 | 1.68 | 0.163
TCATATAGGTAAATGCTAGGTGGAAGTCCGATCT | -0.19 | 0.303 | 0.0562 | 1.28 | 0.571 | 0.0546 | -0.18 | 0.687 | 0.0417
TCTTGTAGATCAATAGAGGTCAAGAAAGTGCGCT | 4.21 | 3.92 | 3.84 | 0.858 | 4.46 | 4.17 | 0.941 | 4.77 | 2.12
GCTGCTACGTCAGGTTGGTCAGCTAACGGGTACG | -0.00672 | -0.503 | -0.278 | -0.049 | -0.469 | -0.38 | -0.55 | -0.773 | -0.226
GATACAGGCTCAAGGCCAGAGTACGCGTATTGAT | -0.491 | -0.284 | 0.128 | -0.619 | -0.27 | -0.479 | -0.602 | -0.543 | -0.14
CCGAGTAGGTTATGGGGGATTCAGGCAACGGTGA | 1.28 | 1.3 | 1.08 | 0.281 | 0.959 | 1.58 | 1.7 | 1.45 | 1.12
AATACAGGGTCACTAGGCCAGTGTAGGTACGAAT | 3.48 | 5.29 | 5.09 | 2.82 | 6.04 | 3.4 | 1.26 | 4.26 | 2.89
CCTTACGGGTCACTGACAAGTTATAGCATTTGGA | 2.62 | 4.86 | 4.71 | 1.85 | 5.12 | 2.29 | 0.165 | 3.07 | 0.93
GGAACGAGGGCAAGTTGATAGCTGAGTTTGATGG | 1.5 | 1.45 | 2.07 | 2.58 | 0.669 | 1.09 | 0.0146 | 0.643 | 1.84
TGTAGTTGGTCAAAGGTCACACACTCGAAATGCG | 4.97 | 7.09 | 6.06 | 1.24 | 8.07 | 4.1 | 2.18 | 5.19 | 2.51
GATACAGGGTCAAGGCCAGAGCACGCGTATTGAT | 3.82 | 5.4 | 4.9 | 2.27 | 5.45 | 3.6 | 1.34 | 4.21 | 1.92
GCTTACGGGTCAAAGGCTATAGCATGAATAGAAT | 2.54 | 4.79 | 4.31 | 1.73 | 6.17 | 2.45 | -0.68 | 3.47 | 0.708
TCTGCCAGGTCAGTTGGTCAGCTAACGAGCTGCC | 2.77 | 2.86 | 3.55 | 0.569 | 1.12 | 2.11 | 0.521 | 0.52 | -0.514
TCTAGTTGGTCAAAGGTCACACAGTCGAAATGCG | 5.27 | 7.05 | 6.38 | 1.73 | 8.22 | 4.12 | 2.06 | 5.68 | 2.98

Sequence | PBM binding z-score [1] | PBM binding z-score [2] | PBM binding z-score [3] | PBM binding z-score [4] | PBM binding z-score [5] | PBM binding z-score [6] | PBM binding z-score [7] | PBM binding z-score [8] | PBM binding z-score [9]
GATACCGGGTCAAGGCCAGAGTACGCGTATTGAT | 3.05 | 4.34 | 3.93 | 0.478 | 4.58 | 3.49 | 1.25 | 3.11 | 1.07
TCTCGGAGGACACGAAAGGTCAGACCTCGACATC | 4.65 | 4.84 | 5.27 | 1.39 | 4.1 | 3.73 | 1.55 | 3.52 | 1.14
ACTAGTTGGTCAGCTGACGTCACACACAATTCGG | 0.958 | 0.549 | 0.913 | 0.433 | 0.459 | 0.178 | 0.155 | 0.0123 | -0.472
CTCGAAAGCTCGGTTGAGGTGAGTATACGGATAA | -0.282 | -0.264 | -0.254 | -0.28 | -0.256 | 1.85 | 1.03 | -0.326 | -0.293
ACTAGCAGGCGAAGTTTGGGTCACTCAAACAAAG | 1.48 | 0.795 | 0.54 | -0.3 | 0.656 | 1.91 | 0.813 | 0.191 | -0.246
ATCTCTAGGGAAAGATAGTTCAGTGAATGCAAAT | 0.675 | 0.502 | 0.656 | 0.0504 | 0.0958 | 0.201 | -0.33 | 0.156 | 0.635
TTACCAAGGTGCAAGGTCGTTGATGCACGCCTTG | 1.21 | 0.66 | 0.411 | 1.33 | 1.54 | 1.62 | 0.68 | 1.92 | 2.9
GCAGACAGGTGAAACGCAGGTAACTCGGGGTGGC | 0.185 | 0.966 | 0.131 | -0.847 | 0.633 | 1.55 | -0.0919 | -0.198 | -0.486
CAAACTAGGTCACGAAAGGTCAAAGTAGAATGAC | 5.89 | 7.93 | 8.94 | 2.39 | 8.5 | 5.12 | 2.65 | 6.69 | 3.78
TCTTGTAGATCAATAGCGGTTAAGAAAGTGCGCT | -0.0533 | 0.105 | -0.0407 | 0.457 | 0.288 | 0.011 | -0.478 | 0.46 | 0.0262
TCTTGTAGATCAACAGGAGGTTAAGAAGGATCGA | 0.431 | 0.952 | 0.15 | 0.27 | 1.09 | 0.94 | -0.619 | 0.575 | -0.0476
TCATATAGGTAAACAGATGAAAGTCCGTAAGTTA | 0.099 | 0.636 | 0.431 | 1.38 | 0.703 | 0.419 | -0.0722 | 1.17 | 0.455
GCGACTGGGGCATGAGCAGGTTACCATAACTTAA | 0.894 | 0.84 | 0.396 | -0.489 | 0.385 | 0.664 | -0.144 | -0.262 | -0.116
CCTACTCGGCCAAGGTCATTGATCAGTCAAAGCA | 3.33 | 3.95 | 3.71 | 2.24 | 3.6 | 3.36 | 2.98 | 3.51 | 3.83
CCTCCAAGGTCAAGGTCAGTGAAAGAGACTCGAA | 5.05 | 6.52 | 7.43 | 3.49 | 6.09 | 4.18 | 3.64 | 4.69 | 2.98
CCTATTAGTTGACCATAAGGGCAACCGTAGCTCG | 1.93 | 1.09 | 1.25 | 0.707 | 0.63 | 1.92 | 1.29 | 0.674 | 0.902
ATCTCTAGGTAAATTTCAGTGAAAGATCGATAGA | -0.353 | 0.0563 | 0.241 | 0.179 | 0.137 | 0.356 | -0.0111 | 0.297 | 0.034
ATTTCTAGGTAACCAAGTTCAGTGAATGCCGAAC | 1.55 | 0.786 | 0.952 | 0.875 | 0.621 | 1.81 | 0.761 | 4.22 | 3.08
GCTGCTAGGACAGGTTGGTCAGCTAACGGGTACG | 0.214 | -0.345 | 0.153 | -0.341 | -0.463 | -0.106 | -0.393 | -0.674 | -0.149
GCTAGTTGGTCAGTATAAGGTCACACACCGGTCG | 4.41 | 4.28 | 3.75 | 0.514 | 3.9 | 4.29 | 5.46 | 3.24 | 2.76
ACTGGCAGGCCAAGGGTCACTCAAGATTAGTCCG | 3.66 | 4.14 | 3.64 | -0.0715 | 3.95 | 2.71 | 0.159 | 2.69 | 1.11
CCTACTGGGCCACGAAAGGTCATGGATTCAGTGA | 4.94 | 5.28 | 4.71 | -0.0305 | 6.03 | 3.97 | 1.17 | 4.1 | 1.35
GGAATGAGGGCAAGTTGATAGCAGAGTTTGATGG | 1.65 | 1.55 | 2.21 | 2.79 | 1.04 | 1.85 | 1.02 | 1.18 | 2.22
ATTTCTAGGTAAGACTCAGTTCAGTGAAGAACGC | 0.518 | 0.801 | 0.283 | 0.956 | 0.351 | 0.941 | 0.851 | 1.6 | 2
